Screens as filed in PubChem.
This is a sample that favours compounds with a hit; in the whole collection about 2.8% have one here.
BRCA1 expr up: increases BRCA1 expression. Potency, µM (highest dose often 46.1 µM), for the others: at the highest dose activation, hits mostly activators. 1.1% of 380,000 active. MCF7-BRCA1-FFLuc reporter, luminescence, 48 h; response scale: scaled: vehicle 0%, 10 µM genistein 100%; also: nearly all actives have a fitted effect of over 80% in size
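Luminescence from a BRCA1-driven firefly luciferase in MCF7 cells was the read-out, taken 15 min after substrate addition following 48 h compound exposure at 37 °C. Data were normalized to a 10 microM genistein control and DMSO vehicle.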
HEK293 tox: cytotoxicity in counter-screen for GLP-1R inverse agonists. HEK293 cAMP-luciferase reporter cells, luminescence, 24 h. Potency, µM (top dose mostly 38.3 µM), for the others: at the top dose activity change, negative = inhibition, actives largely listed as inhibitors. 0.13% of 410,000 active. AID 624418;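 also: loss of luciferase light is scored as toxicity; % is scaled to controls: 0 for no effect and ±100 for the full control effect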
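Compound-treated cells are incubated 24 hr at 37 deg C under 5% CO2 after a 12 hour attachment period, then luciferase detection reagent is added and luminescence is measured following 12 min at room temperature; lowered signal indicates toxicity.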
Mito fusion act: inhibitors of mitochondrial division or activators of mitochondrial fusion; S. cerevisiae fusion-defective mutant growth rescue, CellTiterGlo 48 h; Potency, µM (titrated, usually from 46.1 µM), for the others: at the highest dose growth rescue (activation), most hits filed as activators; 0.23% of 320,000 active; also: % of control where 0% means no effect; nearly all actives have a fitted effect of over 45% in size
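Read-out: ATP-based luminescence (CellTiterGlo, 10 min ambient) reporting growth of fusion-defective ts yeast after 48 hours at 37C on glycerol/ethanol YPEG medium in the presence of compound.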
GLP1R inv ag: inverse agonists of human GLP-1 receptor. Potency, µM (top dose mostly 38.3 µM), for inactives: top-dose activity change, negative = inhibition, actives largely listed as inhibitors. HEK293 GLP-1R CRE-luciferase, luminescence, 24 h; GLP-1R form is constitutively active. P43220. AID 624417. 1.6% of 410,000 active; also: % is scaled to controls: 0 for no effect and ±100 for the full control effect; nearly all actives have a fitted effect of over 55% in size
Target sequence (P43220 whole entry, looked up): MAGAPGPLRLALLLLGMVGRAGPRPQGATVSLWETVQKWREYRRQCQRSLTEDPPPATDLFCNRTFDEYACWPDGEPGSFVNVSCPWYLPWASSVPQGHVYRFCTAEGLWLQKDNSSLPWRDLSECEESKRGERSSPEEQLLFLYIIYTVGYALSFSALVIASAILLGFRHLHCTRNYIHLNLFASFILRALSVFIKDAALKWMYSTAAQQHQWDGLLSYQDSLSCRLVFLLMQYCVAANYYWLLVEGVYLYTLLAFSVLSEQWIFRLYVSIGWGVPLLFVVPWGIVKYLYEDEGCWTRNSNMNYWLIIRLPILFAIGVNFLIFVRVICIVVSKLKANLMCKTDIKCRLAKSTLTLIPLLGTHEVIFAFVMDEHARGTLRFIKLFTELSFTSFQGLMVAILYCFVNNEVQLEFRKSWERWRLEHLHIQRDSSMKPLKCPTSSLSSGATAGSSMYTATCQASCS
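Inverse agonists were sought by their lowering of basal cAMP reporter luciferase output in HEK293 cells stably carrying constitutively active human GLP-1R, after 24 h compound treatment.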
GLP1R ag: GLP-1 receptor (human) agonism. HEK293 GLP-1R CRE-luciferase, luminescence, 4-6 h; cells express a hypersensitive GLP-1R form. Potency, µM (top dose mostly 45.6 µM), without a hit: at the top dose activation, hits mostly activators. 0.007% of 380,000 active. AID 624172; also: % of control where 0% means no effect
* marks the source's active call; other numbers are inactive results; ? = inconclusive; · = not tested or not shown; [ ] = another dose, or the depositor's remark. Calls follow the shape of the dose curve; as a rule, active = well fitted curve in the direction sought with a large enough effect; inconclusive = small, poorly fitted or top-dose-only effect, or another doubt; inactive = no such curve, though single readings can be large; an effect the other way counts as inactive or inconclusive. Potency is read from the fitted curve at half-maximal effect.

SMILES	BRCA1 expr up	HEK293 tox	Mito fusion act	GLP1R inv ag	GLP1R ag
c1ccc(-c2nc3ccccc3s2)nc1	8.91µM*	-18.7%	2.2%	-9.4%	-8.8%
CCCC[C@H](CC(=O)c1ccccc1)[C@@H](OC(C)=O)C(=O)Oc1c(C(C)C)cccc1C(C)C	-10.0%	-25.3%	7.4%	3.55µM*	-2.8%
OCCCNCc1cccc2ccccc12	18.8%	19.4%	-2.0%	-4.2%	-5.2%
COC(=O)c1ccc(NC(=S)NC2CC3CCC2C3)cc1 (configuration not stated)	2.0%	?	3.7%	10µM*	-3.9%
CC1Cc2cc(S(=O)(=O)N3CCCC(C(=O)N4CCCCC4)C3)ccc2N1C(=O)C1CC1 (configuration not stated)	3.2%	-0.1%	0.316µM*	54.5%	?
COc1ccc2nc(NC(=O)c3cc(C)oc3C)sc2c1	5.01µM*	-9.1%	0.1%	0.7%	-8.4%
CCOC(=O)COc1ccc2c(=O)c(-c3ccccc3)coc2c1	-16.3%	-2.4%	24.4%	-3.3%	10.0%
Cc1cccnc1NC(=S)Nc1ccc(Cl)c(Cl)c1	34.6%	?	1.6%	?	-6.1%
O=C(CCC(=O)c1ccccc1)NCCOc1ccccc1	24.9%	-2.6%	2.3%	9.7%	10.2%
COc1cc(/C=N/NS(=O)(=O)c2ccc(C)cc2)ccc1OCc1cccc(C(=O)O)c1	-91.4%	-1.4%	-4.5%	3.16µM*	-3.3%
Cc1[nH]c(C(=O)O)c(C#N)c1C(=O)c1ccccc1	-4.3%	-10.6%	7.2%	1.1%	0.0%
Cc1ccc(SCCC(=O)N2CCC(C)CC2)cc1	10µM*	-18.3%	6.0%	?	1.3%
CCOC(=O)C1CCN(C(=O)Nc2ccc(OC(F)(F)F)cc2)CC1	12.6µM*	-12.1%	-0.8%	?	6.9%
Cn1cccc1C(=O)OCC(=O)NCc1ccc2c(c1)OCO2	16.3%	1.3%	-7.0%	1.1%	-5.8%
CCC(=O)N1c2ccc(S(=O)(=O)CCC(=O)N3CCN(c4cc(C)ccc4C)CC3)cc2CC1C (configuration not stated)	7.7%	1.4%	·	23.5%	-1.2%
O=C(NC(=S)Nc1ccccn1)c1cc(-c2ccccc2)nc2ccccc12	-21.9%	2.82µM*	16.3%	4.47µM*	-3.6%
CCOC(=O)C1C(C(=O)OC)=C(c2ccc(OC)cc2)c2ccccc2N1S(=O)(=O)C(F)(F)F (configuration not stated)	-6.2%	-8.0%	·	-1.2%	22.9%
O=C(NCC1CCCO1)c1ccc(COc2ccccc2)cc1 (configuration not stated)	11.2µM*	0.4%	2.6%	17.4%	-1.8%
Cc1ccccc1-c1nc2c(=O)n(C)c(=O)nc-2n(C)n1	-77.7%	·	·	·	·
CC(=O)NNC(=S)Nc1cccc(F)c1	-3.5%	-21.0%	1.0%	8.9%	0.1%
Cc1ccc(Nc2nc(-c3cccnc3)nc3ccccc23)cc1	-40.8%	-22.7%	22.5%	?	25.0%
CCCC(=O)OCC(=O)NCc1ccc(Cl)cc1	-0.8%	-15.6%	1.6%	-1.6%	1.4%
O=C(Cc1ccc(Br)cc1)N1CCN(c2ccccc2O)CC1	?	-21.2%	6.0%	11.2µM*	1.0%
Cc1cc(C(=O)NCCCC(=O)O)c(C)o1	-0.6%[1.84 µM]	2.8%	-1.2%	2.7%	-2.2%
COc1ccc(/C=C/C(=O)C2(O)CCCCC2)cc1	28.8%	?	1.7%	10µM*	5.7%
SMILES	BRCA1 expr up	HEK293 tox	Mito fusion act	GLP1R inv ag	GLP1R ag
CCCCn1cnc2c(SCc3cccc(F)c3)nc(N)nc21	62.5%	-5.9%	·	-24.5%	39.8%
O=C(Cc1cccs1)Nc1cccc(-c2nc3cc4ccccc4cc3[nH]2)c1	-83.9%	-22.1%	?	11.2µM*	-26.5%
CCC(C(=O)Nc1cc(OC)ccc1OC)n1nc(-c2ccccc2)c2c(c1=O)CCCC2 (configuration not stated)	-19.6%	-10.4%	·	12.6µM*	·
CCCCNC(=S)Nc1ccccc1Cc1ccccc1	-23.5%	?	29.0%	11.2µM*	6.9%
O=C(NCc1ccccn1)c1ccc(-c2ccccc2)cc1	12.6µM*	-10.1%	4.8%	2.3%	-0.1%
N#C/C(=N/Nc1ccc([N+](=O)[O-])cc1)C(=N)N1CCCCC1	?	11.2µM*	-13.4%	?	5.2%
